The source made the active and inactive calls. No rule for the calls is given here.
Test system: Rolipram
Experiment: CYP450 and receptor off-target profile – biochemical, Ricerca HitProfilingScreen, selectivity assay for S1P4 agonist project, late-stage follow-up (AID 504400)
Conditions: Ricerca radioligand binding/enzyme panel plus CYP450, at 10 µM, active compounds read high

## Clc1ccc(OCCOc2ccc(Br)nc2Br)c(Cl)c1
  inhibition: -3% (inactive)

From PubChem BioAssay AID504400 (The Scripps Research Institute Molecular Screening Center, 2011)
